Vaccinia Venus – vaccinia inhibition (Venus reporter); Vaccinia virus Venus reporter expression, fluorescence; Potency, µM (series often up to 36.5 µM), for inactives: top-dose activity change, negative = inhibition, actives largely listed as inhibitors; 0.46% of 330,000 active; calls by dose curve; tested in A549 cells; also: nearly all actives have a fitted effect of over 30% in size
Pf growth 48h – inhibits P. falciparum growth in the first generation, 48 h; AID 504832; P. falciparum luciferase growth in erythrocytes, 48 h; 5.9% of 310,000 active; Potency, µM (highest dose often 28.7 µM), without a hit: top-dose activity change, negative = inhibition, hits mostly inhibitors
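First compound was added to culture medium, then infected red cells at 0.1% parasitemia and 2% hematocrit (final). After incubation at 37 C under 5% CO2, luciferase detection reagent was dispensed and light output recorded.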
VACV mCherry inh – inhibitors of vaccinia virus infection (mCherry reporter signal) | Vaccinia virus mCherry reporter infection, fluorescence | Potency, µM (series often up to 36.5 µM), without a hit: at the top dose activity change, negative = inhibition, actives largely listed as inhibitors | 0.63% of 310,000 active; calls by dose curve; tested in A549 cells; also: nearly all actives have a fitted effect of over 35% in size
AMA1-RON2 inh – AMA1-RON2 (P. falciparum) interaction inhibition; AlphaScreen AMA1-biotinylated RON2 peptide binding; Potency, µM (doses to about 58.2 µM), without a hit: at the highest dose activity change, negative = inhibition, actives largely listed as inhibitors; 0.2% of 360,000 active; AID 720542;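 also: 0% = vehicle wells and -100% = peptide control; nearly all actives have a fitted effect of over 45% in size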
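AMA1 (3D7) with his tag at 25 nM final met compounds first, then biotinylated RON2 peptide at 25 nM; detection used donor plus acceptor beads, 10 µg/mL apiece, read by AlphaScreen after 30 min at room temperature.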
Pf growth 96h – inhibits malaria parasite growth, 96 h | 6.9% of 320,000 active | P. falciparum luciferase reporter growth, 96 h | Potency, µM (doses to about 28.7 µM), for the others: at the top dose activity change, negative = inhibition, most hits filed as inhibitors
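Cell-based qHTS: luciferase-tagged P. falciparum in erythrocytes (2% hematocrit, 0.05% parasitemia final) incubated with compounds for 96 hours, 37 C, 5% CO2; luciferase detection reagent then added and luminescence measured.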
An asterisk follows results filed as active; i = inactive; ? = inconclusive; · = not tested or not shown; ! = a repeat was not active; [ ] = dose if it differs, or a comment. In the library only some 8.7% were active in any assay of this set; here they are far more common. Unless noted, calls follow the shape of the dose curve; as a rule, active = well fitted curve in the direction sought with a large enough effect; inconclusive = small, poorly fitted or top-dose-only effect, or another doubt; inactive = no such curve, though single readings can be large; an effect the other way counts as inactive or inconclusive. Unless noted, % is scaled to controls: 0 for no effect and ±100 for the full control effect; potency is read from the fitted curve at half-maximal effect.

SMILES | Vaccinia Venus | Pf growth 48h | VACV mCherry inh | AMA1-RON2 inh | Pf growth 96h
CN1OC[C@@H]2CN(Cc3ccc(Cl)cc3)[C@H](c3ccc(N4CCCCC4)cc3)C[C@@H]21 | -4% | · | i | 16µM* | ·
O=C(c1ccc(F)c(S(=O)(=O)N2CCOCC2)c1)N1CCN(c2ccc(F)cc2)CC1 | · | ? | · | -4% | 6.6µM*
Cc1cccc(C(=O)Nc2ccc3nc(SCC(=O)N4CCc5ccccc54)sc3c2)c1 | -6% | · | -9% | · | ·
CCOCCCNC(=O)CN1C(=O)c2c(c3ccccc3n2C)C1c1ccc(OC)cc1 (centres undefined) | -7% | · | -7% | · | ·
CCCOc1ccc(C2C(=O)N(C3CCCCCC3)CC(=O)N2Cc2ccccc2OC)cc1OC (centres undefined) | -6% | · | -12% | · | ·
Cc1ccc(OCC(=O)Nc2ccc(N3CCN(C(=O)c4ccco4)CC3)cc2)cc1C | ? | -16% | -15% | -20% | 35%
CCOC(=O)c1ccc(NC(=O)Cn2nnc(-c3ccc(C(F)(F)F)cc3)n2)cc1 | 1% | · | 0% | · | ·
CC(C)(C)NC(=O)CSc1nc2ccccc2c(=O)[nH]1 | -15% | 12µM* | 4% | -9% | 77%
COc1ccc(C(=O)NCC(c2ccc(Cl)cc2)N2CCCCC2)cc1 (centres undefined) | 1% | · | -5% | · | ·
COc1cc(CN(C(=O)c2ccccc2)c2ccccn2)cc(OC)c1OC | -2% | · | -8% | · | ·
O=C(c1ccc(S(=O)(=O)N2CCCCCC2)cc1)N1CCN(c2ccccn2)CC1 | -9% | 13µM* | -17% | 3% | ·
COc1ccc2ccccc2c1CN1CCOc2ccc(CN3CCN(CCO)CC3)cc2C1 | -7% | · | -10% | · | ·
COc1ccccc1NC(=O)Cn1cnc2sc(C)c(S(=O)(=O)N3CCCCC3)c2c1=O | -13% | -22% | i | 0% | 0.52µM*
COc1ccc2cc1Oc1ccc(cc1)CC1c3c(cc(OC)c4c3Oc3cc5c(cc3O4)CCNC5C2)CCN1C (centres undefined) | ? | 0.52µM* | ? | 14µM* | 0.33µM*
CC(C)CSc1nc(N2CCOCC2)c2c(c1C#N)CC(C)(C)SC2 | -27% | 9.3µM* | -21% | -20% | ?
COCCn1c(-c2ccc(C)cc2)nc2oc3cc(OC)ccc3c(=O)c2c1=O | · | 4.1µM* | · | -7% | ?
CCC(C)Nc1nc2c(c(=O)n(C)c(=O)n2C)n1Cc1cccc(C)c1 (centres undefined) | 3% | 15µM* | · | 5% | 74%
CC1(C)Cc2c(c(N3CCOCC3)nc3sc4c(NCc5ccccc5)nnnc4c23)CS1 | · | · | · | -2% | 1µM*
COc1ccc(NC(=O)CN2CCN(CC(=O)Nc3ccccc3Cl)CC2)c(OC)c1 | -27% | · | ? | 0% | 15µM*
CC(=O)c1ccc(C(=O)NC2CCCN(Cc3ccc(Cl)cc3)C2)s1 (centres undefined) | -18% | -15% | -6% | -2% | ?
O=C(COc1cc2oc(=O)c3c(c2cc1Cl)CCC3)N1C[C@H]2C[C@@H](C1)c1cccc(=O)n1C2 | -3% | ? | -5% | 0% | ?
CCn1c(SCC(=O)Nc2ccc(C(C)=O)cc2)nc2nc3c(cc2c1=O)CCCC3 | · | ? | · | 0% | ?
N#Cc1cccc(C(c2nnnn2C2CCCC2)N2CCCCCC2)c1 (centres undefined) | -1% | ? | -10% | 22% | 12µM*
CCCCNC(=S)N=Nc1c(O)n(Cc2ccccc2)c2ccccc12 | -23% | 13µM* | -1% | -14% | 10µM*
CCOc1ccc(OCC)c(NC(=O)CN2CCN(c3cccc(C)c3)C(C)C2)c1 (centres undefined) | -16% | 13µM* | -19% | -9% | ?
SMILES | Vaccinia Venus | Pf growth 48h | VACV mCherry inh | AMA1-RON2 inh | Pf growth 96h
COc1cn(-c2ccccc2)nc1C(=O)NCc1ccc(C)cc1 | -24% | ? | ? | 7% | 8.3µM*
O=S(=O)(c1ccc(Cl)cc1)N1CCN(S(=O)(=O)N2CCCCCC2)CC1 | -8% | 14% | -5% | -12% | ?
CCOc1ccc(C(C)NC(=O)Cc2ccccc2F)cc1OCC (centres undefined) | -3% | ? | -5% | 1% | 1.3µM*
CCn1cc(CN2CCOc3ccc(C(O)C4CCCCC4)cc3C2)c(C)n1 (centres undefined) | -7% | · | -9% | · | ·
CCc1ccc(N2CC(C)Cn3c2nc2c3c(=O)n(CC(=O)O)c(=O)n2C)cc1 (centres undefined) | 8% | · | 9% | · | ·
COc1ccc(CCNC(=O)Cc2ccc(NC(=O)N3CCSc4ncccc43)cc2)cc1OC | -19% | · | -13% | · | ·
CC(=O)c1cc(-c2ccc(F)cc2)n(CCC(=O)NC2CCCCC2)c1C | 3% | · | 0% | · | ·
